Experimental data reported in PubChem BioAssay.
Activity calls are given as the source filed them.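 Rule for the calls: active = normalized viability below 100% at a tested concentration; inactive = the rest.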

Experiment: ovarian cancer cell viability with rucaparib, profiling panel, oncology-focused library, rucaparib conditional (AID 1508598)
Conditions: patient-derived ovarian cancer cells, CellTiter-Glo viability, 144 h, stronger effect = lower value
[1] = at 0.000305 µM, OCI-C5x cells, with rucaparib 10 µM, 100% = cells with rucaparib alone
[2] = at 0.000305 µM, OCI-C5x cells, without rucaparib
[3] = at 0.000305 µM, OCI-P5x cells, with rucaparib 20 µM, 100% = cells with rucaparib alone
[4] = at 0.000305 µM, OCI-P5x cells, without rucaparib
[5] = at 0.00122 µM, OCI-C5x cells, with rucaparib 10 µM, 100% = cells with rucaparib alone
[6] = at 0.00122 µM, OCI-C5x cells, without rucaparib
[7] = at 0.00122 µM, OCI-P5x cells, with rucaparib 20 µM, 100% = cells with rucaparib alone
[8] = at 0.00122 µM, OCI-P5x cells, without rucaparib
[9] = at 0.00488 µM, OCI-C5x cells, with rucaparib 10 µM, 100% = cells with rucaparib alone
[10] = at 0.00488 µM, OCI-C5x cells, without rucaparib
[11] = at 0.00488 µM, OCI-P5x cells, with rucaparib 20 µM, 100% = cells with rucaparib alone
[12] = at 0.00488 µM, OCI-P5x cells, without rucaparib
[13] = at 0.0195 µM, OCI-C5x cells, with rucaparib 10 µM, 100% = cells with rucaparib alone
[14] = at 0.0195 µM, OCI-C5x cells, without rucaparib
[15] = at 0.0195 µM, OCI-P5x cells, with rucaparib 20 µM, 100% = cells with rucaparib alone
[16] = at 0.0195 µM, OCI-P5x cells, without rucaparib
[17] = at 0.0781 µM, OCI-C5x cells, with rucaparib 10 µM, 100% = cells with rucaparib alone
[18] = at 0.0781 µM, OCI-C5x cells, without rucaparib
[19] = at 0.0781 µM, OCI-P5x cells, with rucaparib 20 µM, 100% = cells with rucaparib alone
[20] = at 0.0781 µM, OCI-P5x cells, without rucaparib
[21] = at 0.313 µM, OCI-C5x cells, with rucaparib 10 µM, 100% = cells with rucaparib alone
[22] = at 0.313 µM, OCI-C5x cells, without rucaparib
[23] = at 0.313 µM, OCI-P5x cells, with rucaparib 20 µM, 100% = cells with rucaparib alone
[24] = at 0.313 µM, OCI-P5x cells, without rucaparib
[25] = at 1.25 µM, OCI-C5x cells, with rucaparib 10 µM, 100% = cells with rucaparib alone
[26] = at 1.25 µM, OCI-C5x cells, without rucaparib
[27] = at 1.25 µM, OCI-P5x cells, with rucaparib 20 µM, 100% = cells with rucaparib alone
[28] = at 1.25 µM, OCI-P5x cells, without rucaparib
[29] = at 5 µM, OCI-C5x cells, with rucaparib 10 µM, 100% = cells with rucaparib alone
[30] = at 5 µM, OCI-C5x cells, without rucaparib
[31] = at 5 µM, OCI-P5x cells, with rucaparib 20 µM, 100% = cells with rucaparib alone
[32] = at 5 µM, OCI-P5x cells, without rucaparib

Measured: viability

CC[C@]1(O)C[C@@H]2CN(CCc3c([nH]c4ccccc34)[C@@](C(=O)OC)(c3cc4c(cc3OC)N(C=O)[C@H]3[C@@](O)(C(=O)OC)[C@H](OC(C)=O)[C@]5(CC)C=CCN6CC[C@@]43[C@@H]65)C2)C1
active: [3] 91.7% | [4] 90.9% | [7] 73.6% | [8] 31.5% | [9] 66.7% | [10] 41.5% | [11] 51% | [12] 17.7% | [13] 44.5% | [14] 29% | [15] 57.9% | [16] 14.5% | [17] 36.6% | [18] 24% | [19] 49.3% | [20] 12.1% | [21] 34% | [22] 23.4% | [23] 49.8% | [24] 10.9% | [25] 33.5% | [26] 23.5% | [27] 44.2% | [28] 12.2% | [29] 34.1% | [30] 22.9% | [31] 43% | [32] 11.8%
inactive: [1] 113% | [2] 110% | [5] 106% | [6] 106%

C[C@@H]1C[C@H]2[C@@H]3CCC4=CC(=O)C=C[C@]4(C)[C@]3(F)[C@H](O)C[C@]2(C)[C@]1(O)C(=O)CO
active: [27] 95.5% | [31] 90.8%
inactive: [1] 111% | [2] 118% | [3] 107% | [4] 121% | [5] 117% | [6] 125% | [7] 110% | [8] 123% | [9] 102% | [10] 116% | [11] 112% | [12] 115% | [13] 111% | [14] 117% | [15] 108% | [16] 114% | [17] 108% | [18] 107% | [19] 100% | [20] 110% | [21] 111% | [22] 109% | [23] 104% | [24] 108% | [25] 109% | [26] 116% | [28] 101% | [29] 117% | [30] 108% | [32] 101%

CC(=O)O[C@H]1C(=O)[C@@]2(C)C([C@H](OC(=O)c3ccccc3)[C@]3(O)C[C@H](OC(=O)[C@H](O)[C@@H](NC(=O)c4ccccc4)c4ccccc4)C(C)=C1C3(C)C)[C@]1(OC(C)=O)CO[C@@H]1C[C@H]2O (stereo partly specified)
active: [9] 75.3% | [10] 71.2% | [11] 97.9% | [12] 39.8% | [13] 37% | [14] 35.9% | [15] 63.2% | [16] 16.9% | [17] 34.2% | [18] 30.2% | [19] 64.9% | [20] 17.4% | [21] 36.2% | [22] 29.8% | [23] 57.9% | [24] 18.2% | [25] 30% | [26] 32.8% | [27] 56.9% | [28] 18.7% | [29] 24.5% | [30] 24.4% | [31] 34.2% | [32] 17%
inactive: [1] 112% | [2] 129% | [3] 125% | [4] 125% | [5] 114% | [6] 121% | [7] 119% | [8] 123%

CO[C@H]1C[C@H]2CC[C@@H](C)[C@@](O)(O2)C(=O)C(=O)N2CCCC[C@H]2C(=O)O[C@H]([C@H](C)C[C@@H]2CC[C@H](OP(C)(C)=O)[C@H](OC)C2)CC(=O)[C@H](C)/C=C(\C)[C@@H](O)[C@@H](OC)C(=O)[C@H](C)C[C@H](C)/C=C/C=C/C=C/1C
active: [3] 79.2% | [4] 65.5% | [6] 97.3% | [7] 77.8% | [8] 59.6% | [9] 97.3% | [10] 90.1% | [11] 76.6% | [12] 61.2% | [14] 93.1% | [15] 76.4% | [16] 63% | [18] 96.7% | [19] 76.7% | [20] 60.3% | [22] 95.8% | [23] 75.8% | [24] 60.4% | [26] 94.5% | [27] 82.1% | [28] 60.8% | [31] 74.3% | [32] 59.8%
inactive: [1] 115% | [2] 103% | [5] 102% | [13] 103% | [17] 103% | [21] 108% | [25] 104% | [29] 114% | [30] 102%

O=C(/C=C/c1ccc2ccccc2n1)c1ccncc1
inactive: [1] 108% | [2] 116% | [5] 121% | [6] 120% | [9] 119% | [10] 119% | [13] 122% | [14] 130% | [17] 119% | [18] 116% | [21] 120% | [22] 112% | [25] 113% | [26] 124% | [28] 111% | [30] 128% | [32] 109%
active: [3] 96% | [4] 84.9% | [7] 99.6% | [8] 91.2% | [11] 70.3% | [12] 17.7% | [15] 56.8% | [16] 13.9% | [19] 51.3% | [20] 15.5% | [23] 54.4% | [24] 13.6% | [27] 34.2% | [29] 3.77% | [31] 16.9%

COc1cc2c(cc1O)CC[C@@H]1[C@H]2CC[C@]2(C)[C@H](O)CC[C@@H]12
active: [4] 96.3% | [7] 99.4% | [15] 95.3% | [26] 96.8% | [28] 66.5% | [31] 98.9% | [32] 97.5%
inactive: [1] 113% | [2] 107% | [3] 106% | [5] 116% | [6] 111% | [8] 104% | [9] 119% | [10] 118% | [11] 109% | [12] 108% | [13] 103% | [14] 105% | [16] 105% | [17] 105% | [18] 105% | [19] 102% | [20] 104% | [21] 124% | [22] 107% | [23] 106% | [24] 105% | [25] 107% | [27] 104% | [29] 124% | [30] 101%

CCC1=CC2CN(C1)Cc1c([nH]c3ccccc13)[C@@](C(=O)OC)(c1cc3c(cc1OC)N(C)[C@H]1[C@@](O)(C(=O)OC)[C@H](OC(C)=O)[C@]4(CC)C=CCN5CC[C@@]31[C@H]54)C2 (stereo partly specified)
active: [3] 1.99% | [4] 2.91% | [5] 94.4% | [6] 70.1% | [7] 1.29% | [8] 1.02% | [9] 50.6% | [10] 43.8% | [11] 52.9% | [12] 20.3% | [13] 39.2% | [14] 33.7% | [15] 50.5% | [16] 16.3% | [17] 40.3% | [18] 22.9% | [19] 49.1% | [20] 13.6% | [21] 33.8% | [22] 23.8% | [23] 46.6% | [24] 12.6% | [25] 39.7% | [26] 21.7% | [27] 45.2% | [28] 11.4% | [29] 36.1% | [30] 22.2% | [31] 41.7% | [32] 8.33%
inactive: [1] 110% | [2] 106%

CCOc1ccc(Cc2cc([C@@H]3O[C@H](CO)[C@@H](O)[C@H](O)[C@@H]3O)ccc2Cl)cc1
active: [3] 94.3% | [4] 91.9% | [7] 96.6% | [8] 98.1% | [12] 98.8% | [27] 99.3%
inactive: [1] 111% | [2] 102% | [5] 126% | [6] 108% | [9] 108% | [10] 106% | [11] 105% | [13] 117% | [14] 116% | [15] 101% | [16] 107% | [17] 111% | [18] 108% | [19] 106% | [20] 106% | [21] 112% | [22] 118% | [23] 105% | [24] 105% | [25] 111% | [26] 118% | [28] 112% | [29] 110% | [30] 121% | [31] 106% | [32] 109%
